High-throughput results as filed in PubChem.
nsP2pro inh: inhibitors of chikungunya virus nsP2 protease; Q8JUX6; AID 1964107; 31,000 compounds, 1.1% hits; Potency, µM (titrated, usually from 24.9 µM), hits mostly inhibitors; FRET peptide cleavage, nsP2pro, fluorescence 1 h; also: nearly all actives have a fitted effect of over 60% in size
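Enzyme 150 nM, substrate 2.5 uM (both final); Tris-HCl 10 mM pH 8.0 + 0.01% Tween 20; cpd up to 25 uM, 7 pts; 15 min preinc., 1 h RT; fluorescence ex 525/em 598.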
CHIKV nsP2 cell: inhibits CHIKV nsP2 protease in cells | 450 compounds, 10% hits | cell-based CHIKV nsP2 protease reporter assay | Potency, µM (series often up to 51.1 µM), hits mostly inhibitors | shares compounds with nsP2pro inh; also: nearly all actives have a fitted effect of over 70% in size
Target sequence (Q8JUX6 220-798 limits assumed): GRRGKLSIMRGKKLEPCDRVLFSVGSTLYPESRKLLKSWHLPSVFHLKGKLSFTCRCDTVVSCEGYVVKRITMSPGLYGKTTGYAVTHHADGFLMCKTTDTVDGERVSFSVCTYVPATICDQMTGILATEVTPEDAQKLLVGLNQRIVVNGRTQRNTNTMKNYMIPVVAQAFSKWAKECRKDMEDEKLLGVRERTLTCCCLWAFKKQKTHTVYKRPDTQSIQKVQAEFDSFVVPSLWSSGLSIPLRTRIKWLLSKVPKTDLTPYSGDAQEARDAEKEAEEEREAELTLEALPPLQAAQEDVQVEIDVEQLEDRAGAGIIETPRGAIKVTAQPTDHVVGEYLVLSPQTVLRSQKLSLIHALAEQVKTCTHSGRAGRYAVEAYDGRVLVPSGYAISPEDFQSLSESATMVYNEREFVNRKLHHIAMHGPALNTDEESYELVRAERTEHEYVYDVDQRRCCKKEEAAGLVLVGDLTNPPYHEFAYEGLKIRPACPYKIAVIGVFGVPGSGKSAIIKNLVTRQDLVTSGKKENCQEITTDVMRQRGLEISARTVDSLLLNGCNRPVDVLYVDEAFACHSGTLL
NSP2 full ctr: full-length CHIKV NSP2 protease inhibition, selectivity; 410 compounds, 39% hits; AID 1964101; Full-length CHIKV NSP2 protease enzymatic counterscreen; shares compounds with nsP2pro inh; Potency, µM (series often up to 50.7 µM), most hits filed as inhibitors; also: nearly all actives have a fitted effect of over 65% in size
Furin counterscr: selectivity counter-screen for CHIKV nsP2 protease inhibitors: human furin. Potency, µM (top dose mostly 50.6 µM), usual class: inhibitors. shares compounds with nsP2pro inh. 410 compounds, 6% hits. Recombinant human furin enzymatic counterscreen, fluorogenic substrate
NS23 peptide cs: nsP2pro inhibition on native NS2/3 peptide substrate; Potency, µM (series often up to 51 µM), hits mostly inhibitors; shares compounds with nsP2pro inh; Purified CHIKV nsP2 protease, endogenous NS2/3 peptide cleavage; 410 compounds, 34% hits; also: nearly all actives have a fitted effect of over 55% in size
Papain counter: inhibits papain in a CHIKV nsP2 protease selectivity counterscreen. Potency, µM (doses to about 51 µM), usual class: inhibitors. shares compounds with nsP2pro inh. purified papain protease activity, enzymatic inhibition. AID 1964104. 410 compounds, 5% hits
nsP2pro conf qHTS: confirmation of CHIKV nsP2 protease inhibitors. shares compounds with nsP2pro inh. CHIKV nsP2 protease enzymatic activity, qHTS. Potency, µM (doses to about 25.5 µM), hits mostly inhibitors. 410 compounds, 43% hits; also: nearly all actives have a fitted effect of over 75% in size
HCV NS3 counter: HCV NS3/4A protease inhibition, counterscreen. Potency, µM (highest dose often 50.9 µM), most hits filed as inhibitors. shares compounds with nsP2pro inh. AID 1964106. 410 compounds, 20% hits. HCV NS3/4A protease biochemical counterscreen; also: nearly all actives have a fitted effect of over 55% in size
Each line names hits and unclear results; the compound was inactive in the other large screens (follow-up assays come after a bar, where shown); ! = not active in a repeat. This is one part of a sample in which hits are shown more often than they occur. Calls follow the shape of the full dose curve.

N#Cc1cccc(NC(=O)Nc2nnc(-c3ccncc3)s2)c1	none
COc1ccc(-c2ccc(CNc3ccc(N4CCN(C(=O)OC(C)(C)C)CC4)cc3)o2)cc1	none
CCCCOC(=O)NC(=O)C1c2ccccc2Oc2ccccc21	none
COc1ccc(-n2nc(C3CCCN(C(=O)c4ccc(Cl)nc4)C3)[nH]c2=O)cc1 (stereo unspecified)	none
c1ccc(Cn2c(-c3ccc(OCC(C4CCNCC4)n4c(-c5ccccc5)nc5ccccc54)cc3)nc3ccccc32)cc1 (stereo unspecified)	none
CC#CC(=O)N1CCC[C@H]1c1nc(-c2ccc(C(=O)Nc3ccccn3)cc2)c2c(N)nccn12	none
CC(C(=O)O)c1ccc(CC2CCCC2=O)cc1 (stereo unspecified)	none
CN(Cc1ccccc1)Cc1cc(C[C@@H]2C[C@H](NC(=O)C3CC3)C2(C)C)no1	none
CCOc1cc(CNc2ccc(O)cc2)ccc1OCc1ccc(Cl)cc1	nsP2pro inh 10µM | CHIKV nsP2 cell 13µM | NSP2 full ctr 18µM | Furin counterscr inactive | NS23 peptide cs inconclusive | Papain counter inactive | nsP2pro conf qHTS inactive | HCV NS3 counter inconclusive
COc1cc(/C=C/C(=O)OC[C@H]2O[C@@H](OC3CC(C)=C(C(=O)O)C(C)(C)C3)[C@H](O)[C@@H](O)[C@@H]2O)cc(OC)c1O (stereo partly specified)	none
O=C(NCC(c1cccnc1)N1CCc2ccccc2C1)c1ccc(F)c(F)c1 (stereo unspecified)	nsP2pro inh inconclusive | CHIKV nsP2 cell inactive
C[C@@H]1O[C@@H](O[C@H]2[C@H](O)[C@@H](O[C@@H]3O[C@H](CO)[C@H](O)[C@H](O)[C@H]3O)[C@H](O[C@H]3CC[C@@]4(C)C(CC[C@]5(C)C4CC=C4[C@@H]6CC(C)(C)CC[C@]6(C(=O)O[C@@H]6O[C@H](CO)[C@@H](O)[C@H](O)[C@H]6O)CC[C@]45C)C3(C)C)O[C@@H]2C(=O)O)[C@H](O)[C@H](O)[C@H]1O (stereo partly specified)	none
CC1CCC(=O)CC(O)C(O)CC(=O)O1 (stereo unspecified)	nsP2pro inh inconclusive | CHIKV nsP2 cell inactive | NSP2 full ctr inactive | Furin counterscr inactive | NS23 peptide cs inactive | Papain counter inactive | nsP2pro conf qHTS inactive | HCV NS3 counter inactive
CC(=O)Nc1cccc2c1c(Sc1ccc(Cl)cc1)c(C)n2CC(=O)O	nsP2pro inh 9.9µM | CHIKV nsP2 cell inactive | NSP2 full ctr inactive | Furin counterscr inactive | NS23 peptide cs inactive | Papain counter inactive | nsP2pro conf qHTS inactive | HCV NS3 counter inactive
CC(C)=CCC/C(C)=C/CC/C(C)=C/CC/C(C)=C/CC1=C(C)C(=O)c2ccccc2C1=O	none
CC(O)(C#Cc1ccc2c(c1)N(c1nc(N)ncc1Cl)CC2)c1nccs1 (stereo unspecified)	nsP2pro inh 5µM! | CHIKV nsP2 cell 2.1µM | NSP2 full ctr 7.3µM | Furin counterscr inconclusive | NS23 peptide cs 15µM | Papain counter inactive | nsP2pro conf qHTS 2.2µM | HCV NS3 counter inconclusive
CC[C@H]1CN2CC[C@H]1C[C@@H]2CN(Cc1cccs1)Cc1cccs1	none
N#Cc1cnc(NS(=O)(=O)c2ccc(NC(=O)Cc3ccc(Cl)c(Cl)c3)cc2)s1	none
O=C1c2ccccc2C(=O)c2oc(-c3cccnc3)nc21	nsP2pro inh 3.1µM | CHIKV nsP2 cell inconclusive | NSP2 full ctr inactive | Furin counterscr inactive | NS23 peptide cs inconclusive | Papain counter inactive | nsP2pro conf qHTS inconclusive | HCV NS3 counter inactive
CS(=O)(=O)c1ccc(CC(=O)N[C@H](c2ccccn2)C2CC(O)C2)cc1 (stereo partly specified)	none
CCCCN1C(=O)c2ccccc2NC1c1ccc(OC)c(COc2c(C)cc(NC(C)=O)cc2C)c1 (stereo unspecified)	none
C=C1C(=O)O[C@@H]2[C@H]3C(=C)[C@@H](O)C[C@H]3C(=C)C[C@@H](O)[C@@H]12	none
CCCOc1ccccc1C(=O)Nc1nc2c(s1)CCCC2	nsP2pro inh 12.6µM
OC1CC(c2cccc(F)c2)N(Cc2ccc(-c3ccn[nH]3)o2)C1 (stereo unspecified)	nsP2pro inh inconclusive | CHIKV nsP2 cell inactive | NSP2 full ctr inactive | Furin counterscr inactive | NS23 peptide cs inconclusive | Papain counter inactive | nsP2pro conf qHTS inconclusive | HCV NS3 counter inactive
COC(=O)N1CCCCC1C(=O)N1CCC2(CC1)c1nc[nH]c1CCN2C (stereo unspecified)	none
CN1CCCC1c1nc(C2CN(S(=O)(=O)Cc3ccccc3F)C2)no1 (stereo unspecified)	none
Cc1ncc(CSSCc2cnc(C)c(O)c2CO)c(CO)c1O	none
Cc1cc(C)n2ncc(C(=O)Nc3ccc(S(C)(=O)=O)cc3)c2n1	none
CC#CC(=O)N1CCCC(C(=O)Nc2ccc(-c3cccc(OC)c3)cc2)C1 (stereo unspecified)	none
C[C@@H]1C[C@H](O)/C=C/[C@H](O)[C@@H](O)CC(=O)O1	none
COc1ccc(C(=O)NCC(c2cccnc2)N2CCN(c3ccccc3)CC2)cc1 (stereo unspecified)	none
Cc1ccccc1C(=O)N1CCc2cc(-c3cccc(NC(=O)Cc4ccc5c(c4)OCO5)c3)ccc21	none
COc1ccc(S(=O)(=O)N2CCOC[C@H](Oc3ccccc3)C2)cc1	none
Oc1ccc(CCNCCCCCCNCCc2ccccc2)cc1O	none
Cc1ccc(SCC(=O)Nc2cccc(-c3nc4cc(Cl)ccc4o3)c2C)cc1	none
Cc1ccc(OCCn2c(CCNC(=O)c3ccccc3N)nc3ccccc32)cc1	nsP2pro inh 4.5µM | CHIKV nsP2 cell inactive | NSP2 full ctr 0.52µM | Furin counterscr 21µM | NS23 peptide cs 1.6µM | Papain counter inactive | nsP2pro conf qHTS 1µM | HCV NS3 counter 0.52µM
COc1ccccc1C(=O)NCC(c1cccnc1)N1CCc2ccccc2C1 (stereo unspecified)	none
Cc1cccc(-c2csc3ncnc(Sc4nnnn4C)c23)c1	none
C/C(=N\N=C(N)N)c1ccc(NC(=O)Nc2ccc(/C(C)=N/N=C(N)N)cc2)cc1	nsP2pro inh 8.8µM | CHIKV nsP2 cell inactive | NSP2 full ctr 16µM | Furin counterscr 16µM | NS23 peptide cs 29µM | Papain counter inconclusive | nsP2pro conf qHTS 9µM | HCV NS3 counter 18µM
COc1cc(SC)c(OC)cc1CN1CCC2(CC(=O)NC2=O)C1 (stereo unspecified)	none
COc1ccc(Nc2ccc3c(n2)CN(Cc2ccccc2F)C(=O)CO3)cc1	none
Cn1nnnc1Sc1ncnc2scc(-c3cccc(Br)c3)c12	none
O=C(c1ccc(C2CCCNC2)cc1)N1CCN(c2ccncc2)CC1 (stereo unspecified)	none
C=C1C(=O)O[C@@H]2[C@H]1CC(=O)[C@H](C)[C@@](O)(C(=O)/C=C/C)[C@H]2OC(=O)C(C)CC (stereo partly specified)	nsP2pro inh inconclusive | CHIKV nsP2 cell inconclusive | NSP2 full ctr inconclusive | Furin counterscr inactive | NS23 peptide cs 13µM | Papain counter inactive | nsP2pro conf qHTS inconclusive | HCV NS3 counter inactive
O=C(O)c1cccc(S(=O)(=O)Nc2nccs2)c1	none
CCOC(=O)c1ccc(NC2SC(=O)N(Cc3cccc(C(=O)O)c3)C2=O)cc1 (stereo unspecified)	nsP2pro inh 7.94µM | CHIKV nsP2 cell inactive
C=C1C(=O)O[C@@H]2C(OC(=O)/C(C)=C\C)/C(C)=C\C(=O)/C=C(\C)C[C@H](O)[C@@H]12 (stereo partly specified)	nsP2pro inh inconclusive | CHIKV nsP2 cell inconclusive | NSP2 full ctr inactive | Furin counterscr inactive | NS23 peptide cs inconclusive | Papain counter inactive | nsP2pro conf qHTS inactive | HCV NS3 counter inconclusive
